PubChem BioAssay (Tox21)
Records with an inconclusive call do not appear. Entries that show only a call come without a potency. The source made the active and inactive calls. Unless noted, calls come from the whole dose curve.

Columns and labels:
[1] = Nuclear factor erythroid 2-related factor 2/antioxidant responsive element (Nrf2/ARE) small molecule agonists: qHTS cell viability counter screen in human keratinocytes (AID 1919968; active = well fitted curve in the direction sought with a large enough effect in the repeat runs; an effect the other way counts as inactive or inconclusive; note: nearly all actives have a fitted effect of over 55% in size)
Summary of the method: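 CellTiter-Fluor fluorescence, read 1 h after reagent, gave viability in the same wells as the ARE-luciferase assay. KeratinoSens cells (1,500/well) had 23 h compound exposure at 37 C/5% CO2 following 5 h plating.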

[2] = Nuclear factor erythroid 2-related factor 2/antioxidant responsive element (Nrf2/ARE) small molecule agonists: luciferase reporter gene qHTS assay in human keratinocytes (AID 1919969); note: nearly all actives have a fitted effect of over 35% in size
[3] = molecular target: Gonadotropin-releasing hormone receptor (Homo sapiens) (UniProt P30968); assay: Human gonadotropin-releasing hormone receptor (GnRHR) small molecule agonists, calcium flux assay in GnRHR-HEK293 cells (AID 1920063); note: nearly all actives have a fitted effect of over 35% in size
Summary of the method: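 Agonist mode: compounds at 15 concentrations, in triplicate, went onto calcium dye-loaded GnRHR-HEK293 cells. Intracellular calcium was then followed as 480/540 nm fluorescence at 1 s intervals over 3 min.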

[4] = molecular target: KiSS-1 receptor (Homo sapiens) (UniProt Q969F8); assay: Human kisspeptin (KISS1R) small molecule agonists, calcium flux assay in KISS1R-HEK293 cells (AID 1920064; active = well fitted curve in the direction sought with a large enough effect in the repeat runs; an effect the other way counts as inactive or inconclusive)
Summary of the method: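 Agonist mode: intracellular calcium rise tracked at 1 s intervals over 3 min (480/540 nm) immediately after compound addition to dye-loaded KISS1R-HEK293 stable cells. Each compound tested at 15 concentrations in triplicate.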

[5] = G protein-coupled receptor (GPCR) small molecule agonists, calcium flux assay: HEK293 wild type cell line counter screen (AID 1920065)
Summary of the method: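 Calcium flux counter screen: compound added in agonist mode at 15 concentrations in triplicate to dye-loaded parental HEK293 cells. Fluorescence (480/540) read kinetically for 3 min; ATP served as positive control.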

[6] = p53 small molecule agonists, cell-based qHTS assay with human liver microsomes (AID 1963577);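 note: p53 response element beta-lactamase reporter cells with liver microsomes plus NADPH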
Summary of the method: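 Compounds act here after metabolic activation: human liver microsomes and NADPH, both at 0.5 mg/mL final, were co-added to p53RE-bla cells. Incubation ran 16 h at 37 C, followed by LiveBLAzer detection.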

[7] = p53 small molecule agonists, cell-based qHTS assay with rat liver microsomes: qHTS cell viability counter screen (AID 1963580); note: nearly all actives have a fitted effect of over 45% in size
Summary of the method: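 Rat liver microsome (0.5 mg/mL final) and NADPH (0.5 mg/mL final) co-incubation with compounds for 16 h at 37 C on HCT-116 p53RE-bla cells; cytotoxicity taken from intracellular ATP luminescence.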

[8] = p53 small molecule agonists, cell-based qHTS assay: qHTS cell viability counter screen (AID 1963581); note: nearly all actives have a fitted effect of over 45% in size
Summary of the method: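 Counter screen read by CellTiter-Glo luminescence (ATP content, 30 min at room temperature), run in the same wells as the beta-lactamase reporter read. HCT-116 p53RE-bla cells saw compounds for 16 h at 37 C.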

[9] = p53 small molecule agonists, cell-based qHTS assay (AID 1963582; active = well fitted activation curve with a large enough effect in the signal ratio in the repeat runs, not every such curve was filed as active; the % refers to the signal ratio)
Summary of the method: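 Read-out is beta-lactamase FRET fluorescence after 2 h at room temperature with LiveBLAzer B/G substrate. p53 response element-bla cells were treated 16 h at 37 C with compounds in DMSO, added 5 h after seeding.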

[10] = molecular target: 5-hydroxytryptamine receptor 2A (Homo sapiens) (UniProt P28223); assay: 5-hydroxytryptamine receptor 2A (HTR2A) small molecule antagonists, cell-based qHTS assay (AID 1963586); note: nearly all actives have a fitted effect of over 45% in size
Summary of the method: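 CHO cells stably expressing human HTR2A were plated for 18 h at 37 C, then loaded with calcium dye for 1 h. Compounds were preincubated 5 min at room temperature before DOI (4 nM solution) was added. Kinetic fluorescence was read for 3 min.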

[11] = molecular target: Muscarinic acetylcholine receptor M1 (Homo sapiens) (UniProt P11229); assay: Cholinergic receptor muscarinic 1 (CHRM1) small molecule antagonists, cell-based qHTS assay (AID 1963588); note: nearly all actives have a fitted effect of over 40% in size
Summary of the method: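 Compounds were tested at 15 concentrations in three independent runs. Dye-loaded CHRM1-CHO cells were exposed 5 min at room temperature before stimulation by acetylcholine added at 50nM. Intracellular calcium was read kinetically on FDSS for 3 min.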

[12] = molecular target: Muscarinic acetylcholine receptor M1 (Homo sapiens) (UniProt P11229); assay: Cholinergic receptor muscarinic 1 (CHRM1) small molecule agonists, cell-based qHTS assay (AID 1963589); note: nearly all actives have a fitted effect of over 35% in size
Summary of the method: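 Agonist-mode calcium-flux screen: compounds at 15 concentrations, three independent runs, were pin-transferred onto dye-loaded human CHRM1-CHO cells. Fluorescence was then recorded kinetically every second over minutes.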

[13] = cAMP Responsive Elements (CRE) small molecule agonists, cell-based qHTS assay (AID 1963590)
Summary of the method: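 Agonist mode: compound added to CRE-bla HEK 293T cells (2,000/well, 18 h after plating) for 3 h at 37 C/5% CO2. Reporter activity detected via FRET beta-lactamase substrate, 2 h room-temperature loading.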

[14] = cAMP Responsive Elements (CRE) small molecule antagonists, cell-based qHTS assay (AID 1963591; active = well fitted inhibition curve with a large enough effect in the signal ratio in the repeat runs, not every such curve was filed as active; the % refers to the signal ratio)
Summary of the method: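 Antagonist mode: compounds are added alongside the adenylyl cyclase activator NKH477 (0.25 uM final) to CRE-bla HEK293T cells for 3 h. LiveBLAzer FRET substrate, 2 h at room temperature, reports bla expression.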

[15] = molecular target: Beta-2 adrenergic receptor (Homo sapiens) (UniProt P07550); assay: Adrenergic beta2 receptor (ADRB2) small molecule antagonists, cell-based qHTS assay (AID 1963592); note: series mostly up to about 92 µM; nearly all actives have a fitted effect of over 50% in size
Summary of the method: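 Assay format: CHO-ADRB2 cells, 18-20hr seeding at 37C/5% CO2, then compound plus 1nM isoproterenol agonist mix for 0.5hr RT. Homogeneous time-resolved fluorescence cAMP detection after 1hr, expressed as 665/615 nm ratio.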

[16] = molecular target: Beta-2 adrenergic receptor (Homo sapiens) (UniProt P07550); assay: Adrenergic beta2 receptor (ADRB2) small molecule agonists, cell-based qHTS assay (AID 1963593);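 note: CHO cells stably overexpressing human ADRB2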
Summary of the method: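 CHO cells stably over-expressing ADRB2 were plated overnight at 37C, then dosed with compounds plus a stimulation mix containing 100uM IBMX and 25uM Ro-20-1724 for 0.5hr at room temperature. cAMP was measured by HTRF competition, 1hr.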

[17] = molecular target: D(2) dopamine receptor (Homo sapiens) (UniProt P14416); assay: Dopamine D2 receptor (DRD2) small molecule agonists, cell-based qHTS assay (AID 1963594); note: nearly all actives have a fitted effect of over 35% in size
Summary of the method: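 cAMP accumulation in DRD2-HEK293 cells measured by HTRF after 1 h detection; compounds added 10 min before NKH477 (200nM […]) forskolin-analogue stimulation, 30 min at room temperature, with Ro20-1724 present at 0.1 mM final.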

[18] = molecular target: D(2) dopamine receptor (Homo sapiens) (UniProt P14416); assay: Dopamine D2 receptor (DRD2) small molecule antagonists, cell-based qHTS assay (AID 1963595; active = well fitted inhibition curve with a large enough effect in the signal ratio in the repeat runs, with a control signal flat; the % refers to the signal ratio)
Summary of the method: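 Stable D2 receptor HEK293 line, 24 h after seeding. Compound preincubated 10 min, then quinpirole (12 nM) with forskolin analogue NKH477 (200 nM), 30 min, room temperature. Detection by time-resolved FRET of cAMP.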

[19] = molecular target: 5-hydroxytryptamine receptor 2A (Homo sapiens) (UniProt P28223); assay: 5-hydroxytryptamine receptor 2A (HTR2A) small molecule agonists, cell-based qHTS assay (AID 1963587); note: nearly all actives have a fitted effect of over 30% in size; note: potency is the fitted concentration of half-maximal effect
Summary of the method: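 Kinetic calcium-flux fluorescence (2 min, 1 sec intervals) after compound addition in agonist mode. HTR2A-CHO cells were cultured 18 h, then dye-loaded 1 h at 37 C.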

KiSS-1 receptor (Homo sapiens), sequence (Q969F8 whole entry, looked up): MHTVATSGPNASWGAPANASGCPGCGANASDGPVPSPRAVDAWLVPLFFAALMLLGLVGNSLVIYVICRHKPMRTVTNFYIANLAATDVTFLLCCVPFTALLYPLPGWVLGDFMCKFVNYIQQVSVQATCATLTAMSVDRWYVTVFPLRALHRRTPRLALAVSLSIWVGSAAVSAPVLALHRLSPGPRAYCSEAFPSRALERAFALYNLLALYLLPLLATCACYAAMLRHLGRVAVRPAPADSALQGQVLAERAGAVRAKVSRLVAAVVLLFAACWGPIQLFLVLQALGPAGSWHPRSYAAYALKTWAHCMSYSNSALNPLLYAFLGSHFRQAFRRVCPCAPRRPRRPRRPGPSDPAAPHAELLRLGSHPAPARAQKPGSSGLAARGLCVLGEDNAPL
Muscarinic acetylcholine receptor M1 (Homo sapiens), sequence (P11229 whole entry, looked up): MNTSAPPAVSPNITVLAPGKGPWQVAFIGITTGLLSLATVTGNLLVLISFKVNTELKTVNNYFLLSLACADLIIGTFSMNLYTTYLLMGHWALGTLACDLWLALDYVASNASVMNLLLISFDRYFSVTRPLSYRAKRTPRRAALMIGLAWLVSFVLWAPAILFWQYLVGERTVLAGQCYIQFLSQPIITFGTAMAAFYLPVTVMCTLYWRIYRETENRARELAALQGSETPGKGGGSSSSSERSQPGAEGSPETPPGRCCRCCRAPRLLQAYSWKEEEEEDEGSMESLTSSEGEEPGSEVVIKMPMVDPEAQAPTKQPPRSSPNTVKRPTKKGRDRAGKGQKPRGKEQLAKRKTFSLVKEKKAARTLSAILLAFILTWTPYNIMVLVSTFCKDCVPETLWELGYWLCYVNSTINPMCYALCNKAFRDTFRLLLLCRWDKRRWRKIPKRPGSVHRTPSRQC
Beta-2 adrenergic receptor (Homo sapiens), sequence (P07550 whole entry, looked up): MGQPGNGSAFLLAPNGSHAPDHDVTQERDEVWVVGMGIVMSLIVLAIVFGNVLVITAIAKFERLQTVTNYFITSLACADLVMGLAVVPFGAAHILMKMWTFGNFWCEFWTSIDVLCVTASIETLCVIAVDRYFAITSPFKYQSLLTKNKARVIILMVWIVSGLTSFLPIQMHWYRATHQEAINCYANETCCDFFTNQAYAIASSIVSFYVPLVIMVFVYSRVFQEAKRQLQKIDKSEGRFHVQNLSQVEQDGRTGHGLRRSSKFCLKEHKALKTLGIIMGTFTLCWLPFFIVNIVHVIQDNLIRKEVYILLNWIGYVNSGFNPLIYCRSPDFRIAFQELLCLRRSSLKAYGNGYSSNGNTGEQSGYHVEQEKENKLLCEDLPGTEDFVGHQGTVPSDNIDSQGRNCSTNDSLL
D(2) dopamine receptor (Homo sapiens), sequence (P14416 whole entry, looked up): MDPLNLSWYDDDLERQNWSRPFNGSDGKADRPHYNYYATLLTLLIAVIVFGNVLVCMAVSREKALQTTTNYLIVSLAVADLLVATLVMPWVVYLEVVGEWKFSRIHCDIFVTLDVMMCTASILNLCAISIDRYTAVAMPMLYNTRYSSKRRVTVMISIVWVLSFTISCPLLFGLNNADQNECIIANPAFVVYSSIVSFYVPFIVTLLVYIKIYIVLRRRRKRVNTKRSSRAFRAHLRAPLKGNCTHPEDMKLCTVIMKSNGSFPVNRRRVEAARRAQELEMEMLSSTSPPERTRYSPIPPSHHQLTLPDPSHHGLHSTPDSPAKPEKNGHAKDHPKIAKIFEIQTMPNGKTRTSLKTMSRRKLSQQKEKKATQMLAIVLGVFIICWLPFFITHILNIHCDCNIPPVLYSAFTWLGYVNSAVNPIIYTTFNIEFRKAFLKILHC
Gonadotropin-releasing hormone receptor (Homo sapiens), sequence (P30968 whole entry, looked up): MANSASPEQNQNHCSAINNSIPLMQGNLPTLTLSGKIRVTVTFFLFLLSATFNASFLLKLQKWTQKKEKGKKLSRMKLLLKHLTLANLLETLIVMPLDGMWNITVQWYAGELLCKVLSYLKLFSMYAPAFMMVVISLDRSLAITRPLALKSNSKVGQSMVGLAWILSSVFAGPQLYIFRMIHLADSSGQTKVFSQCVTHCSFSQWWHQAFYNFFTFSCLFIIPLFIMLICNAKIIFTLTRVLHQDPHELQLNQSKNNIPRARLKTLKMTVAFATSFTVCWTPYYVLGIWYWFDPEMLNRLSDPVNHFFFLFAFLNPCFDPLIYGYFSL
5-hydroxytryptamine receptor 2A (Homo sapiens), sequence (P28223 whole entry, looked up): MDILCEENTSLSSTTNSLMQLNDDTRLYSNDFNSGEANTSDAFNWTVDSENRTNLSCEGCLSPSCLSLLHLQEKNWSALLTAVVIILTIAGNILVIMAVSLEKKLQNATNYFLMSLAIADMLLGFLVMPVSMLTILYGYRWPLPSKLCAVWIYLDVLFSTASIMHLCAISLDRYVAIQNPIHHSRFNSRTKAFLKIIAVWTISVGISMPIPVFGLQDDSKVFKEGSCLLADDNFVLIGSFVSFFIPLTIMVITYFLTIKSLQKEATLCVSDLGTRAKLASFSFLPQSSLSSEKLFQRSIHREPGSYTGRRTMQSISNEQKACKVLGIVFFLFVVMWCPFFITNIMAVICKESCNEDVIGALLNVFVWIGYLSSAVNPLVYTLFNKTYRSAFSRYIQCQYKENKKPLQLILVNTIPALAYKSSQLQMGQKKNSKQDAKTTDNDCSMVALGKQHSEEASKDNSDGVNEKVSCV

Row | SMILES | Potency [1] | Potency [2] | Potency [3] | Potency [4] | Potency [5] | Potency [6] | Potency [7] | Potency [8] | Potency [9] | Potency [10] | Potency [11] | Potency [12] | Potency [13] | Potency [14] | Potency [15] | Potency [16] | Potency [17] | Potency [18] | Potency [19]
1 | CC(=O)O[C@@H]1C[C@@H]2CC[C@@]1(C)C2(C)C | inactive | inactive | inactive | inactive | inactive | inactive | inactive | inactive | inactive | inactive | inactive | inactive | inactive | inactive | inactive | inactive | inactive | inactive | –
2 | O=S(=O)(O)c1cc(O)c(O)c(S(=O)(=O)O)c1 | inactive | inactive | inactive | inactive | inactive | inactive | inactive | inactive | inactive | inactive | inactive | inactive | inactive | inactive | inactive | inactive | inactive | inactive | inactive
3 | C1C[C@@H]2[C@H]3CC[C@H](C3)[C@@H]2C1 | inactive | inactive | inactive | inactive | inactive | inactive | inactive | inactive | inactive | inactive | inactive | inactive | inactive | inactive | – | inactive | inactive | – | inactive
4 | CN(C)CCCNCCCN | inactive | inactive | inactive | inactive | inactive | inactive | inactive | inactive | inactive | inactive | inactive | inactive | inactive | inactive | inactive | – | inactive | inactive | inactive
5 | CC(C)=CCCC(C)CC=O (centres undefined) | inactive | inactive | inactive | inactive | inactive | inactive | inactive | inactive | inactive | – | – | – | inactive | inactive | inactive | inactive | inactive | inactive | –
6 | CCC(C(=O)OCCOCCN(CC)CC)c1ccccc1 (centres undefined) | inactive | inactive | inactive | inactive | inactive | inactive | inactive | inactive | inactive | inactive | inactive | inactive | inactive | inactive | inactive | inactive | inactive | – | 2.68 µM (active)
7 | CN(C)c1cc(NC(=O)CNC(C)(C)C)c(O)c2c1C[C@H]1C[C@H]3[C@H](N(C)C)C(=O)C(C(N)=O)=C(O)[C@@]3(O)C(=O)C1=C2O | inactive | inactive | inactive | inactive | inactive | inactive | inactive | inactive | inactive | inactive | inactive | inactive | inactive | inactive | inactive | inactive | inactive | inactive | inactive
